# Results from ChEMBL document CHEMBL4513141, “CO-ADD screening of NIH (USA) - Clinical Collection” (2021).
# Entries with a potency or affinity are not part of this list.
# Key:
# Klebsiella pneumoniae = conditions: Concentration 20 uM; ASSAY_TEST Inhibition of Bacterial Growth; detection method Absorption (OD600); MEDIA CAMHB; plate type 384well; NBS; CORNING #3640; time 18 hr
# Candida albicans = conditions: 20 µM
# Cryptococcus neoformans = conditions: Concentration 20 uM; ASSAY_TEST Inhibition of Fungal Growth; detection method Resazurin; Absorption (OD600-OD570); plate type 384well; NBS; CORNING #3640
SMILES,Inhibition (Klebsiella pneumoniae) [%],Inhibition (Candida albicans) [%],Inhibition (Cryptococcus neoformans) [%]
Cl.O.OC[C@H]1O[C@@H](n2cnc3c(N[C@H]4CCC[C@@H]4O)ncnc32)[C@@H](O)C1O (stereo partly specified),8.61,3.02,-2.1
CC(=O)S[C@@H]1CC2=CC(=O)CC[C@]2(C)[C@H]2CC[C@@]3(C)[C@@H](CC[C@@]34CCC(=O)O4)[C@H]12 [SPIRONOLACTONE],18.33,1.56,-2.8
CCN1CCCC1CNC(=O)c1cc(S(=O)(=O)CC)c(N)cc1OC (stereo unspecified) [AMISULPRIDE],4.49,1.45,-4
C[C@]12CCC(=O)C=C1CC[C@@H]1[C@@H]2[C@@H](O)C[C@@]2(C)[C@H]1CC[C@]2(O)C(=O)CO [HYDROCORTISONE],5.06,1.65,-3.64
Cc1ccc(O)c([C@H](CCN(C(C)C)C(C)C)c2ccccc2)c1.O=C(O)C(O)C(O)C(=O)O [TOLTERODINE TARTRATE],6.3,4.41,-7.64
CN1CCC(=C2c3ccccc3CCc3sccc32)CC1.O=C(O)/C=C\C(=O)O,13.2,3.52,-10.62
CC(=O)[C@@]1(O)CC[C@H]2[C@@H]3C[C@H](C)C4=CC(=O)CC[C@]4(C)[C@H]3CC[C@@]21C,2.71,2.87,-0.94
CN(C)CCCSc1ccccc1NC(=O)/C=C/c1ccccc1.Cl.O,18.81,2.74,-8.97
CCN(CC)CCOc1ccc(C(=C(Cl)c2ccccc2)c2ccccc2)cc1.O=C(O)CC(O)(CC(=O)O)C(=O)O [CLOMIPHENE CITRATE],12.13,7.1,-20.85
C[C@@H]1CN(CCCn2c3ccccc3c3ccccc32)C[C@H](C)N1.Cl.O,-0.67,0.45,2.04
CCN(Cc1ccncc1)C(=O)C(CO)c1ccccc1 (stereo unspecified) [TROPICAMIDE],7.31,0.91,-7.15
Cn1cnc([N+](=O)[O-])c1Sc1ncnc2[nH]cnc12 [AZATHIOPRINE],13.95,4.62,-6.38
Cl.Clc1ccccc1CN1CCc2sccc2C1 [TICLOPIDINE HYDROCHLORIDE],-0.77,1.25,-6.79
Oc1ncc(F)cn1,12.75,0.46,-8.59
C[C@H]1[C@@H](OC(=O)CCC(=O)O)O[C@@H]2O[C@@]3(C)CC[C@H]4[C@H](C)CC[C@@H]1[C@@]24OO3,13.77,26.5,-1.11
CCCSc1ccc2[nH]c(NC(=O)OC)nc2c1 [ALBENDAZOLE],3.18,2.62,42.52
CCN1CC(CCN2CCOCC2)C(c2ccccc2)(c2ccccc2)C1=O.Cl (stereo unspecified),1.35,4.41,-0.87
CCCCNC(=O)NS(=O)(=O)c1ccc(C)cc1 [TOLBUTAMIDE],16.6,1.06,0.26
Cl.c1ccc(CC2=NCCN2)cc1 [TOLAZOLINE HYDROCHLORIDE],3.87,2.51,-1.43
COc1cc(C)c(/C=C/C(C)=C/C=C/C(C)=C/C(=O)O)c(C)c1C [ACITRETIN],7.64,3.07,-7.56
CCC1=C(C)CN(C(=O)NCCc2ccc(S(=O)(=O)NC(=O)N[C@H]3CC[C@H](C)CC3)cc2)C1=O [GLIMEPIRIDE],11.97,1.98,-2.89
O=C(O)CCc1nc(-c2ccccc2)c(-c2ccccc2)o1 [OXAPROZIN],16.28,18.9,-4.51
CCc1cc(C(N)=S)ccn1 [ETHIONAMIDE],13.14,1.99,-7.71
Nc1ccn([C@H]2CC[C@@H](CO)O2)c(=O)n1 [ZALCITABINE],8,0.46,-0.26
CN1C(=O)CC[C@H]1c1cccnc1 [COTININE],5.32,4.46,-1.87
CN(C)CCC[C@@]1(c2ccc(F)cc2)OCc2cc(C#N)ccc21.O=C(O)C(=O)O [ESCITALOPRAM OXALATE],13.63,3.94,-10.38
Nc1nnc(-c2cccc(Cl)c2Cl)c(N)n1 [LAMOTRIGINE],6.26,3.32,-2.92
